Experimental data reported in the supplement of paper PMC10849652.
Targets with a hit are over-represented here; the source holds about 8,800 in all. About 0.5% of all pairs of compound and target were hits. A number with no mark means an inactive call.

What was measured:
Test in all cases: log2 fold change, soluble protein after heating vs DMSO (PISA); higher = thermal stabilisation; K562 lysate, 10 uM; active = over 0.2 and 3.5 SD of the protein, either way, in both replicates (recomputed)
[1] = compound: C=CC(=O)N1CCC[C@@H](n2nc(-c3ccc(Oc4ccccc4)cc3)c3c(N)ncnc32)C1 [ibrutinib]
Procedure, shortened: (§1)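 Following dounce homogenisation of K562 pellets in PBS pH 7.4 with 1 mM MgCl2, crude extract at 1 mg/mL protein was incubated for 30 min with 10 μM compound. Aliquots were then heated for 3 min over 48°C-58°C and pooled, NP-40 was added to 0.5% at 4°C, and soluble protein was recovered as the supernatant at 21,000xg for 90 min. Channel-sum-equalised TMTpro 16plex LC-MS/MS quantified this protein. Each value, from duplicates, is a log-two fold change in thermal stability relative to solvent controls.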

[2] = compound: CC(=O)c1cnc2ccc(-c3cc(Cl)c(O)c(Cl)c3)nc2c1N[C@H]1CC[C@H](CN(C)C)CC1
Procedure, shortened: as §1

[3] = compound: CC(C)(C)Cn1c(N)nc2ccc(-c3[nH]c(C(C)(C)C)nc3-c3ccc(F)cc3)nc21 [ralimetinib]
Procedure, shortened: as §1

[4] = compound: CC(C)(O)CC(=O)NCCn1ccc2ncnc(Nc3ccc(Oc4cccc(C(F)(F)F)c4)c(Cl)c3)c21
Procedure, shortened: as §1

[5] = compound: CC(C)C1=C2N=C(C=C(N2N=C1)NCC3=CC=CC=C3)NCCCCCCN
Procedure, shortened: as §1

[6] = compound: CC1=C(C(CC(=O)N1)C2=CC=C(C=C2)C(F)(F)F)C(=O)NC3=C(C=C4C(=C3)C=NN4)F
Procedure, shortened: as §1

[7] = compound: CC1=C(C2=C(C=C1)C(=O)C3=CC=CC=C3N2CCCN)C
Procedure, shortened: as §1

[8] = compound: CC1=C(C=C(C=C1)NC(=O)C2=CC(=CC=C2)C(C)(C)C#N)NC3=CC4=C(C=C3)N=CN(C4=O)C
Procedure, shortened: as §1

[9] = compound: CC1=C(C=C(C=C1)NC(=O)C2=CC(=CC=C2)N(C)C)NC(=O)C3=CC=C(C=C3)O
Procedure, shortened: as §1

[10] = compound: CC1=CC=C(C=C1)SC2=C3C=C(SC3=CN=C2)C(=O)N
Procedure, shortened: as §1

[11] = compound: CCCS(=O)(=O)Nc1ccc(F)c(C(=O)c2c[nH]c3ncc(-c4ccc(Cl)cc4)cc23)c1F [vemurafenib]
Procedure, shortened: as §1

[12] = compound: CCCS(=O)(=O)Nc1ccc(F)c(C(=O)c2c[nH]c3ncc(Cl)cc23)c1F
Procedure, shortened: as §1

[13] = compound: CCN(CCCOc1ccc2c(Nc3cc(CC(=O)Nc4cccc(F)c4)[nH]n3)ncnc2c1)CCOP(=O)(O)O [barasertib]
Procedure, shortened: as §1

[14] = compound: CC[C@@H]1C(=O)N(C)c2cnc(Nc3ccc(C(=O)NC4CCN(C)CC4)cc3OC)nc2N1C1CCCC1
Procedure, shortened: as §1

[15] = compound: CC[C@@H]1C(=O)N(C)c2cnc(Nc3ccc(C(=O)N[C@H]4CC[C@H](N5CCN(CC6CC6)CC5)CC4)cc3OC)nc2N1C(C)C [volasertib]
Procedure, shortened: as §1

[16] = compound: CCn1c(C(=O)N(C2CC2)C2CC2)cc2c3c(ncn3C)c(Nc3cc(C)n(C)n3)nc21
Procedure, shortened: as §1

[17] = compound: CCn1cc(-c2ccnc3[nH]c(-c4cccc(CN(C)C)c4)cc23)c(-c2ccc(NC(=O)N(C)C)cc2)n1
Procedure, shortened: as §1

[18] = compound: CN1CCC(CNc2ccc3ncc(-c4cccc(OC(F)(F)F)c4)n3n2)CC1
Procedure, shortened: as §1

[19] = compound: CN1CCN(CCOc2cc(OC3CCOCC3)c3c(Nc4c(Cl)ccc5c4OCO5)ncnc3c2)CC1 [saracatinib]
Procedure, shortened: as §1

[20] = compound: CN1CCN(c2nc(C3=C(c4c[nH]c5ccccc45)C(=O)NC3=O)c3ccccc3n2)CC1 [sotrastaurin]
Procedure, shortened: as §1

Chain of UniProt Q9BZF3 (Q9BZF3 whole entry, looked up): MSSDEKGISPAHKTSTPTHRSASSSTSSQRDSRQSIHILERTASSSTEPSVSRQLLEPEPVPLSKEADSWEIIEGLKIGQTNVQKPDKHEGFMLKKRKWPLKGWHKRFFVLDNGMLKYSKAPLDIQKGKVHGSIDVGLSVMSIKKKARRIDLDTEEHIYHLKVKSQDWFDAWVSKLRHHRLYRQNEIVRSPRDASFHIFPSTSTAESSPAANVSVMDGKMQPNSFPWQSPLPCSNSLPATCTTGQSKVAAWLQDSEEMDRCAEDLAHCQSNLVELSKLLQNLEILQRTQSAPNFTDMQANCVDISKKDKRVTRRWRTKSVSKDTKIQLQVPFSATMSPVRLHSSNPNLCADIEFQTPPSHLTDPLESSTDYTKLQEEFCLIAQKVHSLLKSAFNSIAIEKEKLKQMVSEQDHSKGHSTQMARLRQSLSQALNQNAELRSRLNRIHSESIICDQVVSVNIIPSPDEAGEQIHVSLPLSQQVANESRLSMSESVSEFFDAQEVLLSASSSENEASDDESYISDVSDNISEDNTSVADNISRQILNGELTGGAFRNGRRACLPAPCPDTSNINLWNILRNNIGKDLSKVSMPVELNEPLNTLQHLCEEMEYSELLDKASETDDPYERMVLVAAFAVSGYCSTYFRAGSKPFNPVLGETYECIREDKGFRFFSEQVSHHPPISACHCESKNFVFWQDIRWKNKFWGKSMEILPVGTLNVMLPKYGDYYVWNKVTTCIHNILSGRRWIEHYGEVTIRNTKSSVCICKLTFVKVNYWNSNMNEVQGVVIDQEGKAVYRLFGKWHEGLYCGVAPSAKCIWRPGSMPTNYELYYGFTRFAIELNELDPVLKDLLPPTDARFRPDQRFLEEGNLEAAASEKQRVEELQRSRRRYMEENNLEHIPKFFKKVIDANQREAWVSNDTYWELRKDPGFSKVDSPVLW
Chain of UniProt Q96RE7 (Q96RE7 whole entry, looked up): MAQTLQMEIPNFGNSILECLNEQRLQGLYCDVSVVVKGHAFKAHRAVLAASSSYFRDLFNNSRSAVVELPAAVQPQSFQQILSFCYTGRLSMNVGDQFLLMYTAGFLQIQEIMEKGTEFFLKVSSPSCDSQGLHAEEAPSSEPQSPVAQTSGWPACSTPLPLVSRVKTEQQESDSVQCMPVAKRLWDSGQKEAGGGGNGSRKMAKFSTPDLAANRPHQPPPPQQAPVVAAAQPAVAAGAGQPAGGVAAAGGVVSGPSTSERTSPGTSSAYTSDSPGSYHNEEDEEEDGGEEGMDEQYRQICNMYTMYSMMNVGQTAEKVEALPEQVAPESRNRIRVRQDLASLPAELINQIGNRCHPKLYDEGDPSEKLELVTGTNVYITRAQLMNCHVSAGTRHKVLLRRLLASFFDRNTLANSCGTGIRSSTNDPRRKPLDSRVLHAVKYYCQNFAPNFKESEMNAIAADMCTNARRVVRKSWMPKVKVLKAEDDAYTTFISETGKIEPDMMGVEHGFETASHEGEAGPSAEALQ
Chain of UniProt Q9UFN0 (Q9UFN0 whole entry, looked up): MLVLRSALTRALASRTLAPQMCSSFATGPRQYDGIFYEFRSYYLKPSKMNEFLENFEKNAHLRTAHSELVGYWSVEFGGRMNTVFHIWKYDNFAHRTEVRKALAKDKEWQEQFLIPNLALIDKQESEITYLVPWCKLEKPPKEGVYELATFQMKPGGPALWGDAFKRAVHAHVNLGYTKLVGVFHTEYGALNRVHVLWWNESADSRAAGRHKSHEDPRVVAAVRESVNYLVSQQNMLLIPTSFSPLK
Chain of UniProt Q8TAT6 (Q8TAT6 whole entry, looked up): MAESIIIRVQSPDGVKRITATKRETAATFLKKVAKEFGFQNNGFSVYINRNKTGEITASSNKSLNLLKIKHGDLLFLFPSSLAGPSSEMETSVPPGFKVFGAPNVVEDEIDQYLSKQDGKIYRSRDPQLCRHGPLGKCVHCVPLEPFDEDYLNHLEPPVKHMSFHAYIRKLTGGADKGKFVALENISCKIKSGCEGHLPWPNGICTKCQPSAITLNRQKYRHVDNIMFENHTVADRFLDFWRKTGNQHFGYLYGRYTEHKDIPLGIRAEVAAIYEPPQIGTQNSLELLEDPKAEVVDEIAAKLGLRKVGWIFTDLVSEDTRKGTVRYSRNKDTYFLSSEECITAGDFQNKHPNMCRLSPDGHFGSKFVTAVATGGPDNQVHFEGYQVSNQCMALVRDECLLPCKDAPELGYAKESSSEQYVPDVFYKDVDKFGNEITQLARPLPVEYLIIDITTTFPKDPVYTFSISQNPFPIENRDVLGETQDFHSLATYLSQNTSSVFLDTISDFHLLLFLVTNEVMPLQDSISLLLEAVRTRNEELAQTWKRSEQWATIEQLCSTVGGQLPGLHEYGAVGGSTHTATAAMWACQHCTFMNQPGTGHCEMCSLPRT
Chain of UniProt Q9NZJ9 (Q9NZJ9 whole entry, looked up): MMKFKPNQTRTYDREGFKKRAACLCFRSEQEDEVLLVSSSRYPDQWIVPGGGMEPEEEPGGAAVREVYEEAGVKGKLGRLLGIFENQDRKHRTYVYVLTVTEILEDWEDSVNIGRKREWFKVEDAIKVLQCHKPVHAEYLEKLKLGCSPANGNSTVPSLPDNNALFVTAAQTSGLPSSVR
Chain of UniProt P35749 (P35749 whole entry, looked up): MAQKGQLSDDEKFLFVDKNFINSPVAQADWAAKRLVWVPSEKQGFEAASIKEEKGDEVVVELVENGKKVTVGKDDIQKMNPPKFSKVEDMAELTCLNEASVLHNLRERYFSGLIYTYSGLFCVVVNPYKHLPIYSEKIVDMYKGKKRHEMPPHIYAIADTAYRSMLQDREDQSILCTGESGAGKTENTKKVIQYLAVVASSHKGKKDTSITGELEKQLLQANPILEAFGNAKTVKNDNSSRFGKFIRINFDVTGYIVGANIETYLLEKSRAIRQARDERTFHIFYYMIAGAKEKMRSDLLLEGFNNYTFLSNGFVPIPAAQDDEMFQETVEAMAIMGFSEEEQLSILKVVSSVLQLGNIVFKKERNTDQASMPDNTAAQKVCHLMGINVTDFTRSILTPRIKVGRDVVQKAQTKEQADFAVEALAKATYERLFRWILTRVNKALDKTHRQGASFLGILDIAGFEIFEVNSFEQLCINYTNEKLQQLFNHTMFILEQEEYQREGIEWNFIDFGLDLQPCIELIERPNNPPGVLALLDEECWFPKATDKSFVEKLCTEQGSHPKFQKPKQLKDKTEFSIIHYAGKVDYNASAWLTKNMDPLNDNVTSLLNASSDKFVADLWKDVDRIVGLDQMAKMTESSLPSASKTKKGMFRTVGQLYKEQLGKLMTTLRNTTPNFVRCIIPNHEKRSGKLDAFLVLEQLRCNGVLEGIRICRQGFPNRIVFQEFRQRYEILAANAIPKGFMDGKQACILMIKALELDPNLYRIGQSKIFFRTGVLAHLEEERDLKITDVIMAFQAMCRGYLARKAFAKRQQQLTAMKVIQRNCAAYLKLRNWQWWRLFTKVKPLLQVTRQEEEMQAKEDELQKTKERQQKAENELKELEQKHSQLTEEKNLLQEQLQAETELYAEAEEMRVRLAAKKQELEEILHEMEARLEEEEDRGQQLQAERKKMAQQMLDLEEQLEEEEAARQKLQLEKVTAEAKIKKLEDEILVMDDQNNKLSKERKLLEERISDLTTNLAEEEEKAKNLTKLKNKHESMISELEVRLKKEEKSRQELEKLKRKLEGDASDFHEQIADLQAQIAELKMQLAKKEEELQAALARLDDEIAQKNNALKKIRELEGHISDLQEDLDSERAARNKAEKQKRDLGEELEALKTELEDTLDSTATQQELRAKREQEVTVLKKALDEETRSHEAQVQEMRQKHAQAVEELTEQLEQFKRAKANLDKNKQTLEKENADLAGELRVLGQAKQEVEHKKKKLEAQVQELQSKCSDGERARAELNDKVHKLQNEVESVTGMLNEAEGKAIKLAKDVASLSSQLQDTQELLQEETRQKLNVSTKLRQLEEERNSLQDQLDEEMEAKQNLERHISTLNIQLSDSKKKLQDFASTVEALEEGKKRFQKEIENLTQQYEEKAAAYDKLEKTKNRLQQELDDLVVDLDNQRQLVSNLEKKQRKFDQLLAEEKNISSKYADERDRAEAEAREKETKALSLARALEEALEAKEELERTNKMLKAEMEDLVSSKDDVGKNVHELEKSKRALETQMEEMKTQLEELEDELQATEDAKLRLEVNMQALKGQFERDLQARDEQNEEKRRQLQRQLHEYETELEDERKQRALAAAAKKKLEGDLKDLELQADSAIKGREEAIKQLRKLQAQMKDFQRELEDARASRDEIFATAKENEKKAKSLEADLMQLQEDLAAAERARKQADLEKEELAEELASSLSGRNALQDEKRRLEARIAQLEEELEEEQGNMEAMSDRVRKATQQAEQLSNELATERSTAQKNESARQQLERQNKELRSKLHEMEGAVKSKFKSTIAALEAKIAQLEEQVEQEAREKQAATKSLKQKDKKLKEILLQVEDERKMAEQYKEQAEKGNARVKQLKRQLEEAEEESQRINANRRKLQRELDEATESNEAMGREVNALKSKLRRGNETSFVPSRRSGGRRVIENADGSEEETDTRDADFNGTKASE

| Target | log2 fold change [1] | log2 fold change [2] | log2 fold change [3] | log2 fold change [4] | log2 fold change [5] | log2 fold change [6] | log2 fold change [7] | log2 fold change [8] | log2 fold change [9] | log2 fold change [10] | log2 fold change [11] | log2 fold change [12] | log2 fold change [13] | log2 fold change [14] | log2 fold change [15] | log2 fold change [16] | log2 fold change [17] | log2 fold change [18] | log2 fold change [19] | log2 fold change [20] |
| --- | --- | --- | --- | --- | --- | --- | --- | --- | --- | --- | --- | --- | --- | --- | --- | --- | --- | --- | --- | --- |
| NCAPG (UniProt Q9BPX3) | 0.006 | 0.015 | 0.027 | -0.015 | -0.026 | -0.009 | -0.02 | 0.014 | 0.018 | 0.024 | -0.013 | 0.021 | 0.018 | -0.057 | -0.023 | 0.015 | -0.05 | -0.024 | 0.001 | -0.011 |
| NPLOC4 isoform 2 (UniProt Q8TAT6) | -0.016 | -0.015 | -0.01 | -0.003 | 0.027 | -0.005 | -0.009 | 0.062 | 0.018 | -0.015 | -0.011 | 0.025 | -0.019 | 0.025 | -0.011 | -0.016 | -0.066 | 0.007 | 0.004 | -0.005 |
| MYH11 isoform 2 (UniProt P35749) | -0.051 | -0.011 | -0.094 | -0.043 | 0.013 | -0.019 | -0.007 | -0.043 | 0 | -0.004 | 0.027 | 0.016 | 0.016 | -0.011 | -0.025 | 0.091 | 0.25 (active) | -0.033 | 0.029 | 0.002 |
| MRPL53 (UniProt Q96EL3) | 0.041 | -0.018 | 0.062 | -0.047 | 0.016 | -0.047 | 0.011 | 0.042 | 0.044 | 0.011 | -0.006 | -0.01 | 0.032 | 0.069 | 0.057 | -0.017 | 0.013 | -0.019 | -0.003 | -0.021 |
| OSBPL6 isoform 5 (UniProt Q9BZF3) | 0.118 | -0.031 | 0.23 | -0.042 | 0.098 | -0.032 | 0.016 | 0.015 | -0.013 | 0.01 | -0.026 | -0.021 | -0.015 | -0.052 | -0.072 | 0.015 | -0.004 | 0.084 | -0.009 | -0.035 |
| NIPSNAP3A (UniProt Q9UFN0) | -0.013 | -0.014 | -0.016 | -0.049 | 0.029 | 0.023 | -0.021 | 0.004 | 0.022 | -0.056 | -0.005 | 0.018 | -0.04 | 0.043 | 0.019 | -0.024 | 0.324 | -0.213 | -0.002 | 0.021 |
| NUDT4 (UniProt Q9NZJ9) | 0.091 | 0.022 | 0.074 | 0.067 | -0.012 | 0.017 | 0.003 | -0.105 | -0.014 | 0.058 | -0.24 | 0.04 | -0.032 | -0.078 | -0.054 | 0.082 | 0.23 | 0.005 | -0.03 | 0.005 |
| NACC1 (UniProt Q96RE7) | -0.015 | -0.001 | 0.009 | -0.003 | -0.014 | 0.039 | -0.016 | -0.022 | 0.009 | -0.022 | -0.039 | -0.003 | 0.039 | -0.027 | 0.008 | 0.004 | -0.059 | -0.003 | -0.016 | 0.034 |
| MTHFD1L (UniProt B7ZM99) | -0.034 | -0.014 | 0.004 | 0.011 | -0.007 | -0.005 | -0.006 | 0.033 | 0.02 | -0.023 | 0.01 | 0 | -0.033 | -0.111 | -0.002 | 0.019 | -0.013 | -0.056 | 0.004 | 0.036 |
